Active and inactive are the calls of the source. Calls come from the whole dose curve.
Experiment: G protein-coupled receptor (GPCR) small molecule agonists, calcium flux assay: HEK293 wild type cell line counter screen (AID 1920065)
Conditions: HEK293 WT calcium flux, fluorescence, agonist mode; series mostly up to 57.6 µM
Source text: U.S. Tox21 Program National Center for Advancing Translational Sciences [NCATS] Division of Preclinical Innovation [DPI] U.S. Environmental Protection Agency [EPA] National Institutes of Environmental Health Sciences [NIEHS] National Toxicology Program [NTP] U.S. Food and Drug Administration [FDA] Assay overview: The increased intracellular calcium release that occurred upon G protein-coupled receptor (GPCR) activation led to the frequent use of calcium flux assays to detect GPCR activation. For the purpose of studying and screening compounds that may activate GPCR, receptor-overexpressing models were typically generated using Hek293 wild-type (WT) cells. In order to eliminate the compounds that may have induced calcium release for non-specific activation, a counter-assay utilizing calcium flux on Hek293 WT cells was performed. The data were formulated in order to serve as a control for any calcium flux detection utilizing Hek293 cells with either GPCR overexpression or gene modification. The procurement of Hek293 WT cells from ATCC. Fluorescence intensity can be utilized to determine the activation of the compound in a calcium flux assay. As a counter control, this cell line was utilized to screen the Tox21 10K compound library.
Assay Protocol Summary: Hek293 cells were dispensed at 1500cells/4uL/well in 1536-well black wall/clear bottom plates using a multidrop dispenser. After the assay plates were incubated at a 37 C/5% CO2 incubator for 18 hours, 4 uL of Calcium Dye Solution was added to each well. The plates were incubated at 37 C for 1 hour. For agonist mode, 23 nL of compounds dissolved in DMSO, positive control (ATP) or DMSO only was transferred to the assay plate by a pin tool station. The fluorescence intensity in the plates was measured using FDSS 7000EX kinetic plate reader with a filter set of Ex/Em=480/540 for 3 min at 1 sec intervals. Each test compound was measured at 15 concentrations and in triplicates.
For `CC1OC(=O)C(C)OC1=O` (stereo not given), the outcome was “inactive”.
In the case of `Oc1ccc(Cl)c2cccnc12`, the outcome is reported as “inactive”.
For `C#C[C@]1(OC(C)=O)CC[C@H]2[C@@H]3CCC4=C[C@@H](OC(C)=O)CC[C@@H]4[C@H]3CC[C@@]21C`, the outcome was “inactive”.
For `CCCCS`, the outcome was “inactive”.
For `Cn1c(N)c(N=O)c(=O)n(C)c1=O`, the outcome was “inactive”.
With `C=CCOc1nc(OCC=C)nc(OCC=C)n1` the outcome was “inactive”.
For `CCCCNc1c(C(=O)OCC)c(C)nc2c1cnn2CC`, the outcome was “inactive”.
In the case of `CCOC(=O)COC(=O)c1ccccc1C(=O)OCC`, the outcome is reported as “inactive”.
For `Nc1ccc(S(=O)(=O)NC(=O)c2ccccc2)cc1`, the outcome was “inactive”.
With `CCN(CC)CCNC(=O)c1cc(Br)c(N)cc1OC` the outcome was “inactive”.
In the case of `O=S(=O)(O)c1ccc(N=Nc2c(O)ccc3ccccc23)cc1`, the outcome is reported as “inactive”.
For `CC1(C)CC(N)CC(C)(C)N1`, the outcome was “inactive”.
In the case of `Cc1c(Cl)cccc1[N+](=O)[O-]`, the outcome is reported as “inactive”.
For `O=Cc1ccccc1[N+](=O)[O-]`, the outcome was “inactive”.
In the case of `Cc1cc(OI)c(C(C)C)cc1-c1cc(C(C)C)c(OI)cc1C`, the outcome is reported as “inactive”.
In the case of `O=Cc1c(Cl)cccc1Cl`, the outcome is reported as “inactive”.
In the case of `CCCCCCCCOC(C)=O`, the outcome is reported as “inactive”.
In the case of `SC1CCCCC1`, the outcome is reported as “inactive”.
In the case of `CO[Si](C)(OC)c1ccccc1`, the outcome is reported as “inactive”.
With `O=C(c1ccco1)N1CCNCC1` the outcome was “inactive”.
In the case of `Clc1nc(C(Cl)(Cl)Cl)c(Cl)c(Cl)c1Cl`, the outcome is reported as “inactive”.
With `NC(N)=NC(=O)Cc1c(Cl)cccc1Cl` the outcome was “inactive”.
With `CCCCCCCCC=O` the outcome was “inactive”.
For `CN1CCN(N)CC1`, the outcome was “inactive”.
In the case of `Cc1nc2ccccc2n1Cc1ccc(Cl)cc1`, the outcome is reported as “inactive”.
With `C/C(=N/NC(=O)c1ccncc1)C(=O)O` the outcome was “inactive”.
With `CCCCC(CC)C(=O)OC(C)C` (stereo not given) the outcome was “inactive”.
For `OCC(CBr)(CBr)CBr`, the outcome was “inactive”.
In the case of `OCC(O)[C@@H](O)[C@H](O)[C@H](O)CO[C@H]1O[C@H](CO)[C@@H](O)[C@H](O)[C@H]1O` (stereo not given in full), the outcome is reported as “inactive”.
With `CN1[C@@H]2CC[C@H]1CC(OC(=O)c1c[nH]c3ccccc13)C2` (stereo not given in full) the outcome was “inactive”.
For `CC(CNC1CCCCC1)OC(=O)c1ccccc1` (stereo not given), the outcome was “inactive”.
With `CCC(=O)O[C@]1(C(=O)COC)[C@@H](C)C[C@H]2[C@@H]3CCC4=CC(=O)C=C[C@]4(C)C3(F)[C@@H](O)C[C@@]21C` (stereo not given in full) the outcome was “inactive”.
For `CN(C)c1ccc(C(c2ccccc2)c2ccc(N(C)C)cc2)cc1`, the outcome was “inactive”.
In the case of `CN(C)CCCN1c2ccccc2Sc2ccccc21`, the outcome is reported as “inactive”.
With `CCCCC/C=C\CCC=O` the outcome was “inactive”.
With `Nc1ccc(NC(=O)c2ccc(N)cc2)cc1` the outcome was “inactive”.
With `OCCSc1ccccc1` the outcome was “inactive”.
In the case of `CCCCCCCCCCCCCCC1CO1` (stereo not given), the outcome is reported as “inactive”.
With `C[C@H](N)C(=O)N[C@@H](C)C(=O)NC1[C@H]2CN(c3nc4c(cc3F)c(=O)c(C(=O)O)cn4-c3ccc(F)cc3F)C[C@@H]12` (stereo not given in full) the outcome was “inactive”.
In the case of `CC1(c2ccccc2)OC(C(=O)O)=CC1=O` (stereo not given), the outcome is reported as “inactive”.

From PubChem BioAssay (Tox21)
